Screen size: about 310,000 compounds; about 14,000 (4.5%) showed an effect of 50% or more. Effects have a minus sign here. The sample as a whole holds a higher share of strong results than the screen did.
Target: human ether-à-go-go-related gene (hERG) potassium channel (human, UniProt Q12809)
Assay: primary screen, population patch clamp on CHO cells stably expressing hERG; higher = less effect of the substance
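Further: peak tail current of the secondary pulse compared with the same well before compound.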

human ether-à-go-go-related gene (hERG) potassium channel, sequence (Q12809 whole entry, looked up): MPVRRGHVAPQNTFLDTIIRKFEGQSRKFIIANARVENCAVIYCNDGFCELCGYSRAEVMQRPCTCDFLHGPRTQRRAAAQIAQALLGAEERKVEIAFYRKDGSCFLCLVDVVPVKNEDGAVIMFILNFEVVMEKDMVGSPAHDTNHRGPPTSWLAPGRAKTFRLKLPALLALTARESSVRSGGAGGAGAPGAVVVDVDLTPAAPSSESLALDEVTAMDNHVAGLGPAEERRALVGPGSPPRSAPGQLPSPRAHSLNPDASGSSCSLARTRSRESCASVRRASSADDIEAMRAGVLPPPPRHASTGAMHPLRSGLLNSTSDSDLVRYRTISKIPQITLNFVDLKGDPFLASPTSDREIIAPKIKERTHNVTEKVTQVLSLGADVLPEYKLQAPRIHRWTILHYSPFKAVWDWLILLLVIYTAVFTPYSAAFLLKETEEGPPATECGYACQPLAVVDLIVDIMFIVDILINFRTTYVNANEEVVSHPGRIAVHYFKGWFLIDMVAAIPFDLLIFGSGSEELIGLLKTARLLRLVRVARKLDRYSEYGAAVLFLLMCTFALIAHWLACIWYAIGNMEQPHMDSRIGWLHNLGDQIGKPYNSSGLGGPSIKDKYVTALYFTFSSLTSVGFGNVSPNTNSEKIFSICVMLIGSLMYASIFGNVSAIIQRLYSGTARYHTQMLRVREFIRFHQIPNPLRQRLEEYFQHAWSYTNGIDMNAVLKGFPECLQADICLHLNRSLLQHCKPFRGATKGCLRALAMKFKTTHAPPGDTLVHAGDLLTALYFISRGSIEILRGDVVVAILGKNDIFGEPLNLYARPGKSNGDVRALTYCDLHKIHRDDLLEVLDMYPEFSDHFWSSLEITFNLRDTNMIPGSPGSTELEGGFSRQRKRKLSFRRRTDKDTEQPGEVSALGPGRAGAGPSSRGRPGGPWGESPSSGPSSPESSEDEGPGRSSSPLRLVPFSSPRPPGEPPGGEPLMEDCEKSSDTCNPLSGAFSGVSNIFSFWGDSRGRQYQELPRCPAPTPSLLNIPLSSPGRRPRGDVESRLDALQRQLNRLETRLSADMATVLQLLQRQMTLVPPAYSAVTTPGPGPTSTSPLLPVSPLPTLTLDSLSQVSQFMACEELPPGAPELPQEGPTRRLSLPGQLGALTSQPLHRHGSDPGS

| SMILES | hERG current change (%, negative = inhibition) at 10uM |
| --- | --- |
| CCOc1ccc(OCCSc2nc(N)cc(=O)[nH]2)cc1 | 1.58% |
| COc1ccccc1N1CCN(C2CC(=O)N(c3ccc(F)cc3)C2=O)CC1 (centres unmarked) | 0.313% |
| COc1ccc(C(=O)Nc2cc(C(=O)O)cc(C(=O)O)c2)cc1Cl | 19.5% |
| Nc1c(C(=O)c2ccccc2)sc2nsc(SCCN3CCOCC3)c12 | 18.1% |
| COc1ccc(NC(=O)c2nc[nH]c2C(=O)N2CCN(c3ccccc3)CC2)cc1 | 3.64% |
| Cc1cc(C)c2nc(N3CCC(C(=O)NCc4ccccn4)CC3)sc2c1 | -25.3% |
| C=C(C)COc1ccc2c(C)c(CC(=O)N3C[C@H]4C[C@@H](C3)c3cccc(=O)n3C4)c(=O)oc2c1C | -49.2% |
| CCc1ccccc1NC(=O)c1ccc(-c2csc(C)n2)cc1 | -12.4% |
| Cc1ccc2cc(CNC(C)C)c(=O)[nH]c2c1 | -9.38% |
| C/C=C/C(=O)N1c2ccccc2C(C)=CC1(C)C | 3.41% |
| CCOC(=O)C1(CC2CC2)CCN(Cc2cn[nH]c2-c2ccccc2)CC1 | -79.5% |
| CCOC(=O)C1CCN(S(=O)(=O)c2ccc3c4c(cccc24)C(=O)N3)CC1 | -54.6% |
| Cn1c(O)c(C=Nc2ccccc2Sc2ccccc2)c(=O)n(C)c1=O | 16.4% |
| CCCC(=O)Nc1ccc(C(=O)N/N=C/c2cccnc2)cc1 | -8.24% |
| COc1ccc(Oc2ccc(C(F)(F)F)cc2NC(=O)c2ccc(OC)cc2)cc1 | 12.5% |
| O=C(Nc1ccccc1)c1cc(-c2ccccc2Cl)no1 | -4.91% |
| Cc1cc(C)c2sc(N(CCN(C)C)C(=O)c3cc(Cl)sc3Cl)nc2c1.Cl | 9.32% |
| CC1CC(C)CN(S(=O)(=O)c2cccc3nsnc23)C1 (centres unmarked) | 4.61% |
| Cc1ccc(S(=O)(=O)N2CCC(C(=O)N[C@H](C(=O)NCc3ccco3)C(C)C)CC2)cc1 | -15.9% |

| SMILES | hERG current change (%, negative = inhibition) at 10uM |
| --- | --- |
| Cc1ccccc1-n1ncc2c1CC(C)(C)CC2NC(=O)c1cn[nH]c1C (centres unmarked) | -6.22% |
| COc1ccc(-n2c(SC(C)C(=O)N3CCOCC3)nc3ccccc3c2=O)cc1 (centres unmarked) | 6.84% |
| CCOc1ccc(S(=O)(=O)N2CCOCC2)cc1NC(=O)CN1C(=O)NC(C)(c2ccccc2)C1=O (centres unmarked) | -52.6% |
| CCC(C(=O)Nc1ccc(C)cc1)c1ccccc1 (centres unmarked) | 19.1% |
| CC(NC(=O)Cn1cc2c(n1)CCCCC2)c1ccccc1 (centres unmarked) | 1.69% |
| O=C(COc1ccc(Br)cc1CO)Nc1ccccc1F | -2.36% |
| Cc1cccc(NC(=O)CSc2ccc3nnc(-c4cccnc4)n3n2)c1 | -30.1% |
| CC(CC(=O)NC1CCCCC1)S(=O)(=O)c1ccc2c(c1)NC(=O)CO2 (centres unmarked) | 5.72% |
| CCOC(=O)c1[nH]c2ccc(F)cc2c1NC(=O)c1ccccc1C(=O)O | 19.4% |
| CCOC(=O)C1(CC2CC2)CCN(Cc2cn(C)c3ccccc23)CC1 | -31% |
| O=C(Nc1ccc(CN2CCCCC2)cc1)c1cccc(Br)c1 | -86.7% |
| CN1CCN(C(=O)c2cc(=O)c3cc(Cl)ccc3o2)CC1 | -28.1% |
| O=C(Nc1cccc(F)c1)c1ccc(S(=O)(=O)NCC2CCCO2)cc1 (centres unmarked) | -12.2% |
| CCn1c(=N)n(CCO)c2ccccc21.Cl | 5.84% |
| CCOC(=O)N1CCC(NC(=O)CCc2nc(C3=CCN(C)CC3)no2)CC1 | -3.37% |
| COc1ccc(C(=O)N2N=C(c3ccc(NS(C)(=O)=O)cc3)CC2c2cccs2)cc1 (centres unmarked) | -10.6% |
| COc1ccc(/C(C)=N/NC(=O)c2cc(C)[nH]n2)c(OC)c1 | 1.33% |
| NCc1cccc(CNc2ccc([N+](=O)[O-])cc2C(N)=O)c1 | -19.9% |
| COc1ccc(N(CC(O)Cn2c(C)nc3ccccc32)S(=O)(=O)c2ccccc2)cc1 (centres unmarked) | 4.8% |

| SMILES | hERG current change (%, negative = inhibition) at 10uM |
| --- | --- |
| Cc1ccc(C)c(OCC(O)CN2CCC(CN3C(=O)c4cccc5cccc(c45)C3=O)CC2)c1.Cl (centres unmarked) | -68.2% |
| O=[N+]([O-])c1ccc(Nc2ccccc2)c2nonc12 | -8.36% |
| COCCCNC(=O)c1cc2c(=O)n3cc(C)ccc3nc2nc1NCC1CCCO1 (centres unmarked) | -71.9% |
| CN1CCC(NC(=O)c2cccc(Oc3ccccc3)c2)CC1 | -8.93% |
| CCn1c2ccc(C)cc2c2nnc(SCCN3CCOCC3)nc21 | -13.8% |
| CCOC(=O)c1ccc(NS(=O)(=O)c2c(C)[nH]c(C)c2C(=O)N2CCCCC2)cc1 | 7.73% |
| O=C(COC(=O)c1ccc(NS(=O)(=O)c2cccs2)cc1O)NC1CCCCC1 | 8.92% |
| Cc1cc(C)nc(SCC(=O)N/N=C/c2ccc3c(c2)OCO3)n1 | 8.05% |
| CC1Cc2ccccc2N1S(=O)(=O)c1cccc(C(=O)Nc2cccnc2)c1 (centres unmarked) | -60.2% |
| Cc1cccn2c(=O)c3cc(C(=O)NC4CCCCCC4)sc3nc12 | 9.51% |
| CCn1c(CNc2cccc(Cl)c2)nnc1SCC(=O)OC1CCCCC1 | -25% |
| Cc1ccc(C)c(OCC(=O)NCC(c2ccco2)N2CCCCC2)c1 (centres unmarked) | -2.72% |
| COc1cc(NC(=O)c2ccc3c(SCC(=O)O)c4c(nc3c2)CCCC4)cc(OC)c1OC | 12.3% |
| Cc1ccc([N+](=O)[O-])c(OCCN2CCC(Cc3ccccc3)CC2)c1.O=C(O)C(=O)O | -73% |
| CCCN1C2CCCC1CC(NC(=S)Nc1cc(C)cc(C)c1)C2 (centres unmarked) | -83.7% |
| CC1CC(C)CN(CCCCOc2ccc([N+](=O)[O-])cc2)C1.O=C(O)C(=O)O (centres unmarked) | -78.8% |
| COc1cccc(C(=O)C2CCCN(C/C=C/c3ccccc3OC)C2)c1 (centres unmarked) | -68.4% |
| CCOc1ccc(-c2cc(C(=O)N3CCN(c4ccccn4)CC3)c3ccccc3n2)cc1 | 2.79% |

From article PMC4336329 (PLoS ONE, 2015)
